Pf apPOL inh – Pf-apPOL inhibitors, biochemical, fluorescence; Plasmodium falciparum apicoplast DNA polymerase (apPOL); Recombinant Pf-apPOL, molecular beacon fluorescence, 1.5 h; inhibition, % at 10 µM; hit rate 0.25% among 210,000; AID 1794808, 2022
mHTT-CaM PPI inh – mutant huntingtin-calmodulin interaction inhibitors – biochemical, AlphaScreen, primary screen; AlphaScreen His-mHTT/GST-CaM binding, luminescence; P42858; hit rate 3.6% among 190,000; inhibition, % at 15 µM;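 also: 0% = both proteins with DMSO and 100% = one protein alone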
* = called active by the depositor; · = not tested or not shown; ! = repeats disagree. The sample as a whole holds a higher share of hits than the screen did. Rule as the data show it: active = inhibition above about 50%; inactive = the rest.

SMILES	Pf apPOL inh	mHTT-CaM PPI inh
Cc1nn(S(=O)(=O)N(C)C)c(C)c1Br	-0.3	-11.0
CN(C)S(=O)(=O)c1ccc(C(=O)NCc2ccc3[nH]c4c(c3c2)CCCC4)cc1	-6.5	28.8
N#CC1=C(N)OC2=C(C(=O)CCC2)C1c1cc([N+](=O)[O-])cs1 (configuration not stated)	-9.1	1.0
O=C(Cc1ccsc1)N1CCCCC1c1nc(C2CC2)no1 (configuration not stated)	2.9	-10.1
C=CCOc1c(Cl)cc(/C=C2\C(=O)ON=C2C)cc1OC	-1.1	35.0
CN(C)c1ccc(-c2nc3n(n2)C(c2ccccc2)C2=C(CCCC2=O)N3)cc1 (configuration not stated)	-6.3	5.3
Cc1nc(-c2cccc(NC(=O)c3ccc(-n4ccnc4C)nn3)c2)cs1	1.5	34.1
O=C(c1cc2c(s1)CCCC2)N1CCc2nc3cc(-c4ccccc4)[nH]n3c(=O)c2C1	1.6	-1.8
Cc1ccc(N2CCN(C(=O)c3ccccc3)C(C)C2=O)cc1F (configuration not stated)	-4.1	1.2
CCN(CC)Cc1c(O)c(CN(CC)CC)c2oc(-c3ccccc3)cc(=O)c2c1O	5.0	100.3*
COc1ccccc1NC(=O)CN(c1ccc(C)cc1)S(=O)(=O)c1ccc(OC)c(OC)c1	-8.1	17.0
COc1ccc(N=C2NC(=O)CC(C(=O)Nc3cc(C(F)(F)F)ccc3Cl)S2)cc1 (configuration not stated)	-10.9	78.0*
COC(=O)CN1C(=O)C(=Cc2ccc(O)c(OC)c2)SC1=S	-17.7	57.6*
c1ccc(-c2ccc3ccccc3n2)nc1	·	-1.2
CC1Oc2ccccc2C=C1C=CC(=O)c1cccc(O)c1 (configuration not stated)	-8.2	61.0*
CC1=CC(c2ccc(Cl)cc2)n2nc(NC(=O)c3ccccc3)nc2N1 (configuration not stated)	1.8	16.0
Cc1ccc(C2CC(c3ccccc3Cl)Nc3nc(N)nn32)cc1 (configuration not stated)	-2.7	66.6*
COc1ccc(N2CCN(C(=O)C3CC(=O)N(c4ccc5oc(C)nc5c4)C3)CC2)cc1 (configuration not stated)	-5.7	6.5
CN(C)c1ccc(C=Nc2nc(-c3ccccc3)cs2)cc1	-0.6	65.0*
Cc1ccc(C)c(N2CCN(Cc3ccc(-c4ccccc4[N+](=O)[O-])o3)CC2)c1	2.2	69.5*
NS(=O)(=O)c1cccc(NS(=O)(=O)c2ccccc2)c1	18.5	·
Cn1nc(-c2nc(Cc3ccccc3)no2)c2c1CCN(C(=O)c1ccc(F)cc1F)C2	-5.3	-4.4
OCCn1c(-c2ccc(F)cc2)csc1=Nc1ccc(F)cc1	-2.1	44.0
CSc1ccccc1NC(=O)C(c1ccccc1)n1cccc1 (configuration not stated)	15.3	60.1*
Cc1ccc(C(=O)Nc2ccc3c(c2)OCO3)cc1	0.5	47.0
SMILES	Pf apPOL inh	mHTT-CaM PPI inh
Oc1cccc2ccc(Oc3cccc4cccnc34)nc12	-3.2	2.0
O=[N+]([O-])c1ccc(Nc2nc(-c3ccncc3)cs2)cc1	11.7	-2.1
O=C1Nc2ccc(Br)cc2/C1=C/c1ccccc1	-6.5	48.0
COc1ccccc1CCC(=O)N1CC2CC(NC(=O)c3cccs3)C1C2 (configuration not stated)	-2.7	5.0
CC(C)C[C@H](CO)N(Cc1ccccc1)S(=O)(=O)N(Cc1ccccc1)[C@@H](CO)CC(C)C	-5.0	75.2*
NS(=O)(=O)c1ccc(NC(NC(=O)c2cccc(Cl)c2)C(Cl)(Cl)Cl)cc1 (configuration not stated)	-0.4	10.0
COc1ccccc1C=C1Oc2c(ccc3c2CN(Cc2ccncc2)CO3)C1=O	-30.4	4.7
O=C(O)c1[nH]c2ccc(Cl)cc2c1CC(=O)N1CCN(c2cccc(Cl)c2)CC1	-3.6	63.0*
O=C1CC(c2ccccc2)Sc2ccccc2N1Cc1ccccc1 (configuration not stated)	-4.7	80.3*
Cc1ccc(C(=O)N2CCc3c(c(C(=O)NCc4ccccc4)nn3C)C2)cc1	-2.4	75.3*
CC(C)c1ccc(N2CC(C(=O)N(C)C(C)C)CC2=O)cc1 (configuration not stated)	-8.7	21.8
COc1ccc(OC)c(N2CCN(Cc3ccccc3F)C(C)C2=O)c1 (configuration not stated)	0.2	22.4
O=S(=O)(Nc1nccs1)c1ccc(N=Cc2cc(Cl)cc(Cl)c2O)cc1	-2.3	11.0
COCCCNC(=O)C1CCCN(S(=O)(=O)N2CCCCCC2)C1 (configuration not stated)	-6.4	-7.0
COc1ccccc1N(CC(N)=O)S(=O)(=O)c1ccccc1	-4.9	-5.5
Oc1ccc2ccccc2c1SSc1c(O)ccc2ccccc12	-0.4	100.3*
COc1cc(C(CC(=O)N2CCN(c3ccccc3)CC2)c2c(OC)cc(OC)c3ccc(=O)oc23)cc(OC)c1OC (configuration not stated)	-3.0	71.0*
O=C1OC(c2ccc(Cl)cc2)=N/C1=C\c1ccco1	-4.7	-4.0
O=[N+]([O-])c1cccc(C=Nc2cccc(O)c2)c1O	-2.7	74.0*
N#C/C(=C\c1ccc(O)cc1)c1nc2ccccc2[nH]1	0.8	17.3
c1cc(Nc2cccc3nccnc23)c2nccnc2c1	-12.7	22.5
Cc1ccc(Cl)cc1NC(=O)CC(NCc1ccccn1)C(=O)O (configuration not stated)	-7.7	100.0*
Cc1ccc(Nc2nccc(C3CCCN(C(=O)C(C)(C)C)C3)n2)cc1 (configuration not stated)	-2.9	38.6
COc1ccc(C=C2Oc3cc(OC(=O)c4ccc(F)cc4)ccc3C2=O)c(OC)c1OC	-9.8	-3.0
Cn1cccc1/C=C1\CN(Cc2ccccc2)C/C(=C\c2cccn2C)C1=O	-3.8	99.0*
SMILES	Pf apPOL inh	mHTT-CaM PPI inh
COc1ccc(N2CC(c3nnc(NC(=O)COc4ccc(F)cc4)o3)CC2=O)cc1 (configuration not stated)	1.7	18.7
CC1=NN(c2cccc(Br)c2)C(=O)/C1=C/c1ccc(N(C)C)cc1	-5.2	24.0
Cn1ccc2c(N3CCCCCCC3)cc3c(c21)C1CCC3O1 (configuration not stated)	-0.5	70.7*
CC(=O)CSc1sc2c(O)cc(=O)[nH]c2c1C#N	·	4.2
Cc1cccc(C2CC(C(=O)N3CCSCC3)CN(Cc3ccccc3)C2)c1 (configuration not stated)	2.9	76.9*
Cc1onc(-c2c(Cl)cccc2Cl)c1C(=O)On1c(-c2ccccc2)nc2ccccc2c1=O	-2.9	·
N#CCC[C@H]1CC[C@]2(CCCN(Cc3ccc(Br)cc3)C2)O1	-9.0	88.6*
COc1ccccc1C1NC(=O)NC(C)=C1C(=O)Nc1ccc(F)c(F)c1 (configuration not stated)	0.3	6.0
O=C(Nc1cnc(N2CCCC2)nc1)c1cc(F)cc(F)c1	-2.4	4.1
COc1cccc(/C=c2\sc3n(c2=O)CN(c2ccc(C)cc2)CN=3)c1	-12.0	-1.0
Cc1ccc(Cl)cc1NC(=O)C1CC(=O)N(CCc2c[nH]c3ccc(F)cc23)C1 (configuration not stated)	-3.6	88.8*
Oc1ccc(Cl)cc1C=Nc1ccc2cn[nH]c2c1	2.4	·
O=C(COc1cccc2c1CCN(Cc1ccc(Cl)cc1)C2=O)NCc1ccco1	-10.8	69.8*
